Drawing on the supplement of paper PMC10849652, this text covers log2 fold change for 24 targets.

Of roughly 8,800 targets only a part is listed; those with a hit were picked by preference. About 0.5% of all pairs of compound and target were hits. A number with no mark means an inactive call.

Holding throughout (test): log2 fold change, soluble protein after heating vs DMSO (PISA); higher = thermal stabilisation; K562 lysate, 10 uM; active = over 0.2 and 3.5 SD of the protein, either way, in both replicates (recomputed)
Compound in assay [1]: NCC(=O)Nc1ccc(-n2nc(C(F)(F)F)cc2-c2ccc3c(ccc4ccccc43)c2)cc1
In a few lines:
(§1)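 Soluble protein was defined as the supernatant remaining after 21,000xg for 90 min, following pooling of heated aliquots and adjustment to 0.5% NP-40 at 4°C. Before that, crude K562 extract at 1 mg/mL protein in PBS pH 7.4 with 1 mM MgCl2 was treated with 10 μM compound for 30 min and heated for 3 min across 48°C-58°C. Quantification used TMTpro 16plex LC-MS/MS with channel sums equalised, and values are log-two fold changes in thermal stability relative to solvent controls from duplicates.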

Compound in assay [2]: O=C(CCCCCCC(=O)Nc1ccccc1)NO [vorinostat]
In a few lines: as §1

Compound in assay [3]: O=C(O)c1ccc2c(c1)nc(Nc1cccc(Cl)c1)c1ccncc12 [silmitasertib]
In a few lines:
as §1

Compound in assay [4]: O=C1NC(=O)C(c2cnc3ccccn23)=C1c1cn2c3c(cc(F)cc13)CN(C(=O)N1CCCCC1)CC2
The procedure, abridged: as §1

Compound in assay [5]: c1cn2cc(-c3ccc4cn[nH]c4c3)nc(Nc3ccc(N4CCOCC4)cc3)c2n1 [entospletinib]
The procedure, abridged:
as §1

Sequence of UniProt Q96E14 (Q96E14 whole entry, looked up): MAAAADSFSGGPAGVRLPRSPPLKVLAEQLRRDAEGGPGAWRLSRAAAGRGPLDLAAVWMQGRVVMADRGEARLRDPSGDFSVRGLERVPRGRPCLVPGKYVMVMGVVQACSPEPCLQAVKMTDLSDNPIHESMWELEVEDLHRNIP
Sequence of UniProt Q9UPU9 (Q9UPU9 whole entry, looked up): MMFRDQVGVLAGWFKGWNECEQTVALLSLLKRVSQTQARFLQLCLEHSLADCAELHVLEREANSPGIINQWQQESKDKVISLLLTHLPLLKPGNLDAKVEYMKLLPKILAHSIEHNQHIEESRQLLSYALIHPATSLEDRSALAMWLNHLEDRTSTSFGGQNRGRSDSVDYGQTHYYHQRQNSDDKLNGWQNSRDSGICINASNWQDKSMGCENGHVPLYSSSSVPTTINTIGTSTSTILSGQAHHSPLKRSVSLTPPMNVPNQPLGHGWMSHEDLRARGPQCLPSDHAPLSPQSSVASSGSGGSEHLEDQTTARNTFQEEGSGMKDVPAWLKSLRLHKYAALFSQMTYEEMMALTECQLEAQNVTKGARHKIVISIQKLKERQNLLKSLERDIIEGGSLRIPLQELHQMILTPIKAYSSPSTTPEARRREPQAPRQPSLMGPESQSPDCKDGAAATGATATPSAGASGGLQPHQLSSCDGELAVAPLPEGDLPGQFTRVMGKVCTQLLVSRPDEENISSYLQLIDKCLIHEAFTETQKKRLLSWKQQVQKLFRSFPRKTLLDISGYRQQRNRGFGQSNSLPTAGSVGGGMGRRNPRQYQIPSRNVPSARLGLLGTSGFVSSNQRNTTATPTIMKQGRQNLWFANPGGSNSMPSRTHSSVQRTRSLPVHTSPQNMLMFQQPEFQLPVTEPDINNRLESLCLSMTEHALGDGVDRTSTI
Sequence of UniProt P60059 (P60059 whole entry, looked up): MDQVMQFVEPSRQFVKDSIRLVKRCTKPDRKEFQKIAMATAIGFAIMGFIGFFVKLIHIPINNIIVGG
Sequence of UniProt Q9Y6B6 (Q9Y6B6 whole entry, looked up): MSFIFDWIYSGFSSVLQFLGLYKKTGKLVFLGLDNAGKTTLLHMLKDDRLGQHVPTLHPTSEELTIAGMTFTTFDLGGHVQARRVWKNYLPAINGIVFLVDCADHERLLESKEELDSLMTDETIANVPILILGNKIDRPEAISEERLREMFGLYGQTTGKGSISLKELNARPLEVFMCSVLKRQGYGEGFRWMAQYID
Sequence of UniProt Q14644 (Q14644 whole entry, looked up): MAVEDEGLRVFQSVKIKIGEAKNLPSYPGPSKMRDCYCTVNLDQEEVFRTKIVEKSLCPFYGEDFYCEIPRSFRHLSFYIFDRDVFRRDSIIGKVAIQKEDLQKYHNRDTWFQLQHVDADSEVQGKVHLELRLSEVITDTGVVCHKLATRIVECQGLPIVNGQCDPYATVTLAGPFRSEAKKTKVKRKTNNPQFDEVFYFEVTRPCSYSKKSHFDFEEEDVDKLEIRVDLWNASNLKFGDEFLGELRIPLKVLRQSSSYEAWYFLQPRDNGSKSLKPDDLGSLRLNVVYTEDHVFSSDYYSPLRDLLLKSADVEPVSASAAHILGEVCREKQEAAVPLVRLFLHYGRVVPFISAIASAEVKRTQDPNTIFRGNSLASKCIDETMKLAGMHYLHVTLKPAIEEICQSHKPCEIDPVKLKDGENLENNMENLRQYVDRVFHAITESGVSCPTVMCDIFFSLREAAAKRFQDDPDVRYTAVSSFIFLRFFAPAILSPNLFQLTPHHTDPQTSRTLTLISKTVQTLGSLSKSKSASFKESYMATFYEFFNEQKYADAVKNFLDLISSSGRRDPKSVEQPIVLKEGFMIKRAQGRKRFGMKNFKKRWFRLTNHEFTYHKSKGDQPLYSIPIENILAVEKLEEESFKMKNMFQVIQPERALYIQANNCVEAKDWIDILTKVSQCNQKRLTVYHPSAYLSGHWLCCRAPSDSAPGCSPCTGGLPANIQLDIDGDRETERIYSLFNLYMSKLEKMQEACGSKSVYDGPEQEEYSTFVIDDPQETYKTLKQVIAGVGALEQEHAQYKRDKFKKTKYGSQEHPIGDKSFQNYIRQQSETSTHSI
Sequence of UniProt Q92878 (Q92878 whole entry, looked up): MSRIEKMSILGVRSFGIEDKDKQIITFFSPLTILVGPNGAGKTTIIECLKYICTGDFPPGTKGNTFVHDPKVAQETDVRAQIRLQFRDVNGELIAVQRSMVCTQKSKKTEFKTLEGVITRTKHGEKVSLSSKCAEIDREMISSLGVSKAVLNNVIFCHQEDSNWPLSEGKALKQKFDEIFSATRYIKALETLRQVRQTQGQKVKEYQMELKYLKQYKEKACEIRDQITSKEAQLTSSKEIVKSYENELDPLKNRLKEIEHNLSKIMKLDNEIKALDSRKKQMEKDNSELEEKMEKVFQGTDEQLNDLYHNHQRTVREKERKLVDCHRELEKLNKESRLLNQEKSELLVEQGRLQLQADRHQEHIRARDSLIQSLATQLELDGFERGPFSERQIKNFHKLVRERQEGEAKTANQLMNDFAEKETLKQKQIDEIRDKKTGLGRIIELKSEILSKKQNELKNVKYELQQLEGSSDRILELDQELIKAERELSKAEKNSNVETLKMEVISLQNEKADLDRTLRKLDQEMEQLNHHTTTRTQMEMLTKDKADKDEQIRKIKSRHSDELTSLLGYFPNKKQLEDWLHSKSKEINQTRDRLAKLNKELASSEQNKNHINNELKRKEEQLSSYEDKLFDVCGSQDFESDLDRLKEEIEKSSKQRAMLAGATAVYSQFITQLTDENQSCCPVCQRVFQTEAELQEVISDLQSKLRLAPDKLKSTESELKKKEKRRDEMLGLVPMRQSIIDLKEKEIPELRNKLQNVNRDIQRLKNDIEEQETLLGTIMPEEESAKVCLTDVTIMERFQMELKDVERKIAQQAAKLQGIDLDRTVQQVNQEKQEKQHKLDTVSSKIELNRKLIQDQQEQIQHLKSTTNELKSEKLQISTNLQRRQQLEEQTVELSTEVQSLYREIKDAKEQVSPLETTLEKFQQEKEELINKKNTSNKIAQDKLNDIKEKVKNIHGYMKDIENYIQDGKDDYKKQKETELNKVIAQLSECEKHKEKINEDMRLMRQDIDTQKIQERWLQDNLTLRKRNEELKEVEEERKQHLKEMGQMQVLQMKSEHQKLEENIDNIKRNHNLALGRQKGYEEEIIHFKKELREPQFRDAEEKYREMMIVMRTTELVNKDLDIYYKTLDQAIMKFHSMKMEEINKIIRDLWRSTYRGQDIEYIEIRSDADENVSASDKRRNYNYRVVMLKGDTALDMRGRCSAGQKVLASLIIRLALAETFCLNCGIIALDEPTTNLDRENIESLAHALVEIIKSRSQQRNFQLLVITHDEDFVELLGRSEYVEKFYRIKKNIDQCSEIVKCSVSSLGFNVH
Sequence of UniProt P53805 (P53805 whole entry, looked up): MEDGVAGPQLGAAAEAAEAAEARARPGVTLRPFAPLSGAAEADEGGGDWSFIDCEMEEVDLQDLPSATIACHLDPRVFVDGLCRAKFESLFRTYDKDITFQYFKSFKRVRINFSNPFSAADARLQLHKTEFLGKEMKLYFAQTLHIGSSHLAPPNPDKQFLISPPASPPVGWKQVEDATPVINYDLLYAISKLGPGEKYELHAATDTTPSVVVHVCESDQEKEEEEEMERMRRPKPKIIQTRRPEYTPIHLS
Sequence of UniProt P58004 (P58004 whole entry, looked up): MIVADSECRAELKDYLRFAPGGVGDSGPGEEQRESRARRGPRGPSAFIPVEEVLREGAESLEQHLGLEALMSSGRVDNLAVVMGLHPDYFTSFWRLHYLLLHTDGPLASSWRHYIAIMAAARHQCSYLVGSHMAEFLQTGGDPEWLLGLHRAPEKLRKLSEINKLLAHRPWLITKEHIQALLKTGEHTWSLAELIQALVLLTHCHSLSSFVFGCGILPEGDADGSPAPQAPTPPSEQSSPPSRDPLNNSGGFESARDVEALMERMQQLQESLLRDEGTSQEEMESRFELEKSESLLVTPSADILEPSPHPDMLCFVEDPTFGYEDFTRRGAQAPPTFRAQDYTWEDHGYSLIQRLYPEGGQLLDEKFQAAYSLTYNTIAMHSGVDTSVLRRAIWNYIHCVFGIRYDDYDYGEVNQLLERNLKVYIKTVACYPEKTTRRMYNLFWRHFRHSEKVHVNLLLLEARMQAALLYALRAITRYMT
Sequence of UniProt Q9UL25 (Q9UL25 whole entry, looked up): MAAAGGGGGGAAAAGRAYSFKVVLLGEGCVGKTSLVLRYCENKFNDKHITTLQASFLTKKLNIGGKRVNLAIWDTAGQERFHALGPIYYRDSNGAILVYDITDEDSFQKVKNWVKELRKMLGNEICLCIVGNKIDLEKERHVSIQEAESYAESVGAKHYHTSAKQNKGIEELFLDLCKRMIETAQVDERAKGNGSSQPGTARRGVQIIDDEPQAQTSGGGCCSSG
Sequence of UniProt O43502 (O43502 whole entry, looked up): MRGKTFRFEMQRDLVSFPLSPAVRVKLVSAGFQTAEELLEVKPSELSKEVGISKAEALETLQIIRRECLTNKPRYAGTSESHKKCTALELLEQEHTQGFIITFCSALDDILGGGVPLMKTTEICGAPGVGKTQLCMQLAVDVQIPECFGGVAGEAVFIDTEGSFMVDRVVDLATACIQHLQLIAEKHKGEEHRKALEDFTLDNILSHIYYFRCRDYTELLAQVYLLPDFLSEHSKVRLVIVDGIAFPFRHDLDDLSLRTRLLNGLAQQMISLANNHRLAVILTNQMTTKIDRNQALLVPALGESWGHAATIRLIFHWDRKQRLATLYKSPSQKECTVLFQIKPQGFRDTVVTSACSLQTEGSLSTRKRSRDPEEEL
Sequence of UniProt Q7L0Q8 (Q7L0Q8 whole entry, looked up): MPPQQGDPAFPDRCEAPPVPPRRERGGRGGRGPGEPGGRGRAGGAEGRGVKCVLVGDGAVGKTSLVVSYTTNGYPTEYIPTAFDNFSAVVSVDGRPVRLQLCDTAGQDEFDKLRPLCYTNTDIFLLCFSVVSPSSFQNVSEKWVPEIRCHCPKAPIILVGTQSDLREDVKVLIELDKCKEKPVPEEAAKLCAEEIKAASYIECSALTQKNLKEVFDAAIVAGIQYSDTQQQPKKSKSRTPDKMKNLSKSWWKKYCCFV

Regarding RAP1B (UniProt P61224), the log2 fold change is 0.048 in assay [1]; 0.078 in assay [2]; -0.036 in assay [3]; -0.024 in assay [4]; -0.012 in assay [5].
Regarding SEC62 (UniProt Q99442), the log2 fold change in assay [1] is 0.036; in assay [2], 0.133; in assay [3], 0.015; in assay [4], 0.007; in assay [5], -0.019.
On to R3HCC1 (UniProt Q9Y3T6), for which the log2 fold change in assay [1] was 0.045; in assay [2], -0.259 (active); in assay [3], -0.036; in assay [4], -0.002; in assay [5] it was 0.067.
For RMI2 (UniProt Q96E14), the log2 fold change in assay [1] is -0.008; in assay [2], -0.586 (active); in assay [3], 0.092; in assay [4] it was 0.041; in assay [5] it was -0.01.
The corresponding values for RAB21 (UniProt Q9UL25) are 0.017, -0.235, -0.021, 0.029 and 0.02.
Turning to SEC16A isoform 5 (UniProt O15027), the log2 fold change is 0.053 in assay [1]; -0.281 (active) in assay [2]; 0.008 in assay [3]; -0.029 in assay [4]; -0.015 in assay [5].
The corresponding values for RETSAT (UniProt Q6NUM9) are -0.087, 0.17, -0.016, 0.058 and 0.036.
For RALGAPB (UniProt Q86X10), the log2 fold change is 0.004 in assay [1]; -0.299 (active) in assay [2]; 0.017 in assay [3]; -0.017 in assay [4]; -0.029 in assay [5].
For RAD50 isoform 2 (UniProt Q92878), the log2 fold change in assay [1] was -0.005; in assay [2], -0.458 (active); in assay [3] it was 0.024; in assay [4] it was -0.009; in assay [5], -0.003.
The corresponding values for RPN2 (UniProt P04844) are -0.007, 0.118, 0.008, -0.04 and -0.009.
The corresponding values for SAR1B (UniProt Q9Y6B6) are -0.083, 0.155, -0.103, -0.044 and -0.053.
On to RHOU (UniProt Q7L0Q8), for which the log2 fold change in assay [1] was 0.019; in assay [2] it was -0.116; in assay [3], 0.058; in assay [4] it was -0.039; in assay [5], 0.024.
For RTN4IP1 (UniProt Q8WWV3), the log2 fold change in assay [1] was -0.1; in assay [2], -0.338 (active); in assay [3] it was 0.165; in assay [4], 0.054; in assay [5] it was -0.01.
The corresponding values for SEC61G (UniProt P60059) are -0.047, 0.005, 0.013, 0.232 and -0.034.
For the target RCAN1 (UniProt P53805), the log2 fold change in assay [1] was 0.082; in assay [2] it was -0.197; in assay [3], 0.02; in assay [4] it was 0.02; in assay [5], 0.031.
As for RASA3 (UniProt Q14644), the log2 fold change in assay [1] is -0.022; in assay [2], -0.361 (active); in assay [3], -0.08; in assay [4], -0.015; in assay [5], 0.017.
Consider QRSL1 (UniProt Q9H0R6), for which the log2 fold change in assay [1] was 0.066; in assay [2], -0.308 (active); in assay [3] it was 0.051; in assay [4], 0.028; in assay [5], 0.019.
The corresponding values for RIPK1 (UniProt Q13546) are -0.021, -0.292 (active), -0.037, -0.013 and 0.011.
For the target RPL36AL (UniProt Q969Q0), the log2 fold change in assay [1] was -0.056; in assay [2], 0.124; in assay [3], 0.011; in assay [4], 0.131; in assay [5], -0.001.
Take RPS6KB1 (UniProt P23443): the log2 fold change is -0.049 in assay [1]; -0.319 (active) in assay [2]; 0.132 in assay [3]; -0.017 in assay [4]; -0.005 in assay [5].
As for RAD51C (UniProt O43502), the log2 fold change is 0.023 in assay [1]; -0.386 (active) in assay [2]; -0.003 in assay [3]; -0.015 in assay [4]; 0.065 in assay [5].
The corresponding values for SESN2 (UniProt P58004) are 0.006, -0.367 (active), 0.066, 0.022 and 0.073.
The corresponding values for RBM8A (UniProt Q9Y5S9) are -0.113, 0.103, 0.042, -0.046 and -0.019.
As to SAMD4A (UniProt Q9UPU9), the log2 fold change in assay [1] is -0.038; in assay [2], -0.647 (active); in assay [3] it was 0.027; in assay [4], 0.014; in assay [5] it was -0.053.
